Test results taken from PubChem BioAssay AID1745848 (National Center for Advancing Translational Sciences (NCATS), 2022).
Among all 2,100 compounds or so, about 940 (45%) were called active. Roughly 48% stayed inconclusive and do not appear here. The call rests on the fitted dose curve; in most records, active means well fitted inhibition curve with a large enough effect; inconclusive means small, poorly fitted or top-dose-only effect; inactive means no such curve, though single readings can be large or run the other way. So high a share suggests a set chosen from earlier hits. Some of the results follow.

Test: Confirmatory qHTS for Inhibitors of ATXN expression; further: nearly all actives have a fitted effect of over 65% in size
Details: ATXN2-luciferase reporter cells, luminescence, 24 h; series mostly up to 57.5 µM
Excerpt: PI: Daniel Scoles Ph.D. University of Utah School of Medicine, Salt Lake City, Utah MLPCN Grant: NS073009 Spinocerebellar ataxia type 2 (SCA2) is a multisystem neurodegenerative disease caused by a dominantly acting mutation leading to expansion of a polyQ domain in the ataxin-2 protein (ATXN2). SCA2 patients develop progressive ataxia and later lose function in other neuronal systems. Prominent parkinsonian signs develop in some patients. Like many neurodegenerative disorders, no symptomatic or disease-modifying treatments are known. The primary objective of the proposed research is to identify compounds inhibiting ATXN2 expression and to test them for efficacy in SCA2 mouse models. We have developed a cell-based assay paired with an in vivo mouse model using identical luciferase expression constructs. This approach takes advantage of an ATXN2-luciferase transgene, with the luciferase gene flanked by the upstream and downstream portions of the ATXN2 gene. Here we describe a 5-7 dose quantitative high thoroughput screen (qHTS) for compounds lowering ATXN2 expression. We screened the NIH Molecular Libraries Small Molecule Repository (MLSMR) and NCGC's mechanistically annotated (MIPE) and drug repurposing (NPC) collections of compounds for lowering expression of an ATXN2-luciferase reporter in HEK-293 cells. The assay is a multiplexed cell viability assay to ensure target reduction in the absence of cytotoxicity. Secondary qHTS assays included a CMV-luciferase reporter expressed in HEK-293 cells as well as a biochemical assay using recombinant luciferase to detect inhibitors of the reporter enzyme. Compounds that inhibit ATXN2 expression but is not cytotoxic were selected for confirmatory and secondary screens.
PROTOCOL TABLE (as described by Inglese J, Shamu CE and Guy RK. 2007) SEQUENCE No. (e.g., 1, 2, 3, etc.); PARAMETER (e.g., Cells, Incubation, Reagent, etc.); VALUE; DESCRIPTION. 1; Cells; 4 uL; white, solid bottom, 1536-well Greiner assay plate. 2; Incubation; 2 hr; 37 degree C in 5% humidified CO2. 3; Compounds; 23 nL; Kalypsis pintool (Wako USA) equipped with a 1536-well pin head. 4; Incubation; 24 hr; 37 degree C in 5% humidified CO2. 5; Reagent; 1 uL; Gly-Phe-7-Amino-4-trifluoromethylcoumarin. 6; Incubation; 30 min; 37 degree C in 5% humidified CO2. 7; Detection; Fluorescence; ViewLux plate reader (PerkinElmer). 8; Reagent; 3 uL; SteadyGlo luciferase solution (Promega). 9; Incubation; 5 min; room temperature. 10; Detection; Luminescence; ViewLux plate reader (PerkinElmer). NOTES (numbers refer to Sequence numbers above) 1. […] expressing ATXN2-luciferase reporter were suspended in phenol-red free DMEM and dispensed in assay plates using a Multidrop Combi dispenser (Thermo Fisher Scientific). Wells containing medium only were plated on each plate, and values were used to normalize (100% inhibition) in the luciferase and CellTiter-Fluor assays. 2. Assay plates were incubated. Evaporation was prevented by covering assay plates with metal lids containing holes to allow gas diffusion. 3. Compounds were added in a dose response manner with the final concentrations of 57, 11.4, 2.28, 0.46, 0.091, 0.018, 0.0037 uM. Vehicle-only plates, with DMSO being pin-transferred to columns 5-48, were inserted uniformly at the beginning and the end of each library to monitor and record any shifts in assay performance. 5. 125 uM Gly-Phe-7-Amino-4-trifluoromethylcoumarin (MP Biomedicals) working concentration was used at a final concentration of 25 uM. 7. To assess cell viability; the assay plates were read using the ViewLux high-throughput CCD imager (PerkinElmer), wherein single end-point fluorescence measurement was acquired (excitation 405/10; emission 540/25 nm). 8. Detection reagent SteadyGlo Luciferase (Promega) was added to the assay plate. 10. Luminescence is then measured on the ViewLux imager equipped with a clear emission filter using a 2 sec exposure. […]
Potency means the concentration at half of the fitted maximal effect.

Compound | Potency
Cc1ccc(N2C(=O)NC(=O)/C(=C/C=C/c3ccco3)C2=O)cc1 | 2.82 µM (active)
CCC1(OC(=O)CN)C(=O)OCc2c1cc1n(c2=O)Cc2cc3ccccc3nc2-1 (stereo not given) | 0.0398 µM (active)
Oc1c(Cl)cccc1Cc1cc(Cl)cc(Cl)c1O | 15.8 µM (active)
Cc1ccc(N2C(=O)NC(=O)/C(=C\c3cc(C)n(-c4sc5c(c4C#N)CCCC5)c3C)C2=O)cc1 | 10 µM (active)
Clc1ccc2[nH]c3c(c2c1)CCNC3 | 3.16 µM (active)
CCCCC(=O)N/N=C/c1c(O)n(CCC2=CCCCC2)c(=O)[nH]c1=O | 15.8 µM (active)
CC(=O)OC1(C)CC(C)C(=O)C(C(O)CC2CC(=O)NC(=O)C2)C1 (stereo not given) | 0.01 µM (active)
COc1ccc(CC2NCC(O)C2OC(C)=O)cc1 (stereo not given) | 0.224 µM (active)
COc1cccc(C(c2nnnn2-c2ccc3c(c2)OCCO3)N2CCC(n3c(=O)[nH]c4ccccc43)CC2)c1OC (stereo not given) | 3.55 µM (active)
COc1ccc(C[C@H]2NC[C@H](O)[C@H]2OC(C)=O)cc1 | 0.0282 µM (active)
COC1C(O)C(C)OC(OC2CCC3(C)C(CCC4C3C(O)CC3(C)C(C5=CC(=O)OC5)CCC43O)C2)C1O (stereo not given) | 0.316 µM (active)
O=c1[nH]c2ccccc2n1C1CCN(C(CCc2ccccc2)c2nnnn2C2CCCC2)CC1 (stereo not given) | 22.4 µM (active)
COc1ccc(N=Cc2c(O)n(-c3ccc(C)cc3)c(=O)[nH]c2=O)cc1 | inactive
CCCCc1ccc2[nH]cc(CCN)c2c1 | 3.16 µM (active)
O=C(NN=Cc1ccc(N(CCCl)CCCl)cc1)c1cc(=O)[nH]c(=O)[nH]1 | 3.16 µM (active)
NC(=O)c1c(Br)n(C2OC(CO)C(O)C2O)c2ncnc(N)c12 (stereo not given) | 1.58 µM (active)
COC(=O)c1nc(-c2ccc3c(n2)C(=O)C(N)=C(OC)C3=O)c(N)c(-c2ccc(OC)c(OC)c2O)c1C | 14.1 µM (active)
CC(C)(C)n1nnnc1C(CCc1ccccc1)N1CCC(n2c(=O)[nH]c3ccccc32)CC1 (stereo not given) | 28.2 µM (active)

Compound | Potency
COc1cc2nc(CN3CC=C(c4ccccc4)CC3)[nH]c(=O)c2cc1OC | 0.282 µM (active)
COc1ccc(CC2C(=O)NC(C)C(=O)N(C)C3C(=O)N(C)C(Cc4ccc(O)c(c4)Oc4ccc(cc4)C3O)C(=O)NC(C)C(=O)NC(C)C(=O)N2C)cc1 (stereo not given) | 0.316 µM (active)
C[C@]12CCC3C(CCC4=CC(O)CC[C@@]43/C=N/O)C1(O)CCC2C1=CC(=O)OC1 (stereo not given in full) | 0.355 µM (active)
COc1cc2c(cc1OC)-c1c3c(cc4c1[C@@H](C2)N(C)CC4)OCO3 | 1.12 µM (active)
O=C(Nc1ccc(OC(=O)N2CCCCC2)cc1)N1CCOCC1 | 4.47 µM (active)
O=C(CSC1c2ccccc2-c2ccccc21)N/N=C/c1ccccc1O | 3.16 µM (active)
CCCCN=C[C@]12CCC(O)CC1(O)CCC1[C@@H]2CC[C@]2(C)[C@H](C3C=CC(=O)O3)CCC12O (stereo not given in full) | 0.631 µM (active)
C[C@H]1C[C@@H](C)C(=O)[C@@H]([C@H](O)CC2CC(=O)NC(=O)C2)C1 | 0.178 µM (active)
CCC(C)N1C(=O)/C(=C\c2cnc(N(C)C)nc2)C(=O)NC1=S (stereo not given) | inactive
CSCCC(c1nnnn1-c1c(C)cccc1C)N1CCC2(CC1)C(=O)NCN2c1ccccc1 (stereo not given) | 35.5 µM (active)
Cc1ccc(/C=C2\C(=O)NC(=S)N(c3ccccc3F)C2=O)s1 | 3.16 µM (active)
CCC1CN2CCc3cc(OC)c(OC)cc3C2CC1CC1NCCc2c1[nH]c1ccc(O)cc21 (stereo not given) | 0.0398 µM (active)
CC(=O)O[C@H]1[C@H]2O[C@]23[C@@H]2CC[C@]4(O)C[C@@H](O)CC[C@]4(C)C2CC[C@]3(C)[C@H]1c1ccc(=O)oc1 (stereo not given in full) | 0.0398 µM (active)
CN1CN(c2ccccc2)C2(CCN(CCCSc3ccccc3NC(=O)/C=C/c3ccccc3)CC2)C1=O | 28.2 µM (active)
O=C1NC2C(=CC(O)C(O)C2O)c2cc3c(cc21)OCO3 (stereo not given) | 0.199 µM (active)
CC(C)c1oc(=O)cc2c1[C@@H](O)[C@H]1OC(=O)[C@@]3(C)CC[C@@H](O)[C@@]2(C)C13 (stereo not given in full) | 3.16 µM (active)
C[C@]12CC[C@H](O)C[C@H]1CC[C@@H]1C2CC[C@]2(C)[C@@H](C3=CC(=O)OC3)[C@@H](O)C[C@]12O (stereo not given in full) | 0.355 µM (active)
